# Results from PubChem BioAssay (Tox21).
# Inconclusive results are not listed. Unmarked numbers belong to inactive results. Activity calls are given as the source filed them. Unless noted, calls follow the shape of the dose curve; as a rule, active = well fitted curve in the direction sought with a large enough effect in the repeat runs; inconclusive = weak or mixed curves; inactive = no such curve, though single readings can be large; an effect the other way counts as inactive or inconclusive.
# Test system: not listed separately
# Test: qHTS assay to identify small molecule antagonists of the retinoid-related orphan receptor gamma (ROR-gamma) signaling pathway - cell viability counter screen (AID 1159520); also: % is scaled to controls: 0 for no effect and ±100 for the full control effect; nearly all actives have a fitted effect of over 50% in size
# Conditions: Tet-on RORgamma CHO cells viability, ATP luminescence, 16 h; series mostly up to 92.4 µM; activity, negative = cytotoxicity: at the top concentration
# Procedure, shortened: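 Tet-on ROR gamma CHO cells were given compounds for 2 hr, then doxycycline hyclate at 1 uM final, and incubated 16 hr at 37 C. Viability was measured as ATP content by CellTiter-Glo luminescence.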
row,Compound,"activity, negative = cytotoxicity"
1,Oc1ccc(C(O)CNCCCCCCNCC(O)c2ccc(O)c(O)c2)cc1O (centres undefined),5.81% [at 42.5 µM]
2,O=C(CC(=O)c1ccccc1)c1ccccc1,-15.9%
3,OC(CCN1CCCCC1)(c1ccccc1)C1CCCCC1 (centres undefined),-0.42% [at 42.5 µM]
4,O=C1Nc2cc(Cl)ccc2Oc2ccccc21,-6.56% [at 42.5 µM]
5,CC(=O)/C=C/C1C(C)=CCCC1(C)C (centres undefined),-9.33%
6,Oc1ccc(O)c2c(O)cccc12,3.68%
7,CCCCCOC(=O)COc1cc(N2C(=O)C3=C(CCCC3)C2=O)c(F)cc1Cl,3.7%
8,Cn1c(NCCN(CCO)CCCc2ccc([N+](=O)[O-])cc2)cc(=O)n(C)c1=O,6.32% [at 42.5 µM]
9,Cc1ccccn1,1.43%
10,C=CC(C)(CCC=C(C)C)OC(=O)c1ccccc1 (centres undefined),-9.11%
11,O=S1(=O)c2cccc3cccc(c23)N1CCCN1CCN(c2ccc(F)cc2)CC1,0.939% [at 42.5 µM]
12,Cc1ncsc1CCO,-2.47%
13,Cc1cc(C)c(S(=O)(=O)O)cc1N=Nc1cc(S(=O)(=O)O)c2ccccc2c1O,-21%
14,CCCCCOC(=O)c1ccc(O)cc1,-6.52%
15,O=[N+]([O-])c1cc[n+]([O-])cc1,-10.6%
16,CC(C)(Oc1ccc(Cl)cc1)C(=O)OCCCOC(=O)C(C)(C)Oc1ccc(Cl)cc1,2.58% [at 42.5 µM]
17,CCCC(C)C,6.43%
18,CN(c1nccc(=O)[nH]1)C1CCN(c2nc3ccccc3n2Cc2ccc(F)cc2)CC1,0.486% [at 42.5 µM]
19,CCCC(=O)OCC,4.75%
20,O=S1(=O)N=C(O)c2ccccc21,8.49% [at 42.5 µM]
21,O=C(O)/C=C/c1cnc[nH]1,2.21%

# Biological target: Nuclear receptor ROR-gamma (Homo sapiens) (UniProt P51449)
# Test: qHTS assay to identify small molecule antagonists of the retinoid-related orphan receptor gamma (ROR-gamma) signaling pathway (AID 1159521; also: nearly all actives have a fitted effect of over 50% in size; also: potency is read from the fitted curve at half-maximal effect; as to activity change, negative = inhibition: top concentration of the series differs between compounds; % is scaled to controls: 0 for no effect and ±100 for the full control effect)
# Conditions: Tet-on RORgamma CHO cells, RORE-luciferase, 16 h; series mostly up to 92.4 µM; activity change, negative = inhibition: at the top concentration
# Procedure, shortened: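 Antagonist read-out: drop in luminescence (ONE-Glo) from an RORE-LUC reporter in CHO cells with doxycycline-inducible ROR-gamma; 2 hr compound pretreatment, 1 uM doxycycline, 16 hr incubation at 37 C.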
Compound,"activity change, negative = inhibition",Potency
Cc1ccc(C)o1,12%,
CCCCCCCCCC(=O)OCC,10.5%,
CC[C@H](C)[C@@H](C(=O)O)n1sc2ccccc2c1=O,-18%,
O=C(NS(=O)(=O)/C=C/c1cccs1)c1ccc(F)cc1Br,-8.56%,
CC(=O)O[C@H]1C[C@@H]2CC[C@@H]3[C@H](CC[C@@]4(C)[C@H]3C[C@H]([N+]3(C)CCCCC3)[C@@H]4OC(C)=O)[C@@]2(C)C[C@@H]1N1CCCCC1,-3.65% [at 42.5 µM],
CC(C)(C)c1cc(CCC(=O)OCC(COC(=O)CCc2cc(C(C)(C)C)c(O)c(C(C)(C)C)c2)(COC(=O)CCc2cc(C(C)(C)C)c(O)c(C(C)(C)C)c2)COC(=O)CCc2cc(C(C)(C)C)c(O)c(C(C)(C)C)c2)cc(C(C)(C)C)c1O,0.603% [at 42.5 µM],
CN(C)C/C=C(/c1ccc(Br)cc1)c1cccnc1,14.4% [at 42.5 µM],
O=c1[nH]cnc2ccccc12,30.8%,
Cc1ccc(C(=O)C(C)CN2CCCCC2)cc1 (centres undefined),-0.351% [at 42.5 µM],
CC(C)c1ccccc1C(C)C,37.5%,
CC(C)(C)c1ccc(S)cc1,-4.79%,
CC(=O)[C@@]1(O)CC[C@H]2[C@@H]3C[C@H](C)C4=CC(=O)CC[C@]4(C)[C@H]3CC[C@@]21C,-55.6% [at 42.5 µM],
N#CCc1cccc(C(F)(F)F)c1,-0.498%,
CN(C)CC[C@@H](c1ccc(Br)cc1)c1ccccn1,45.5% [at 42.5 µM],
CC1=CC(=O)/C(=C(/C)O)C(=O)O1,1.11%,
O=C(NN1CCCC1)NS(=O)(=O)c1ccc(Cl)cc1,-0.236% [at 42.5 µM],
Nc1nc(N)c(-c2ccccc2)s1,22.2% [at 42.5 µM],
Oc1ccc(C(O)CNCCCCCCNCC(O)c2ccc(O)c(O)c2)cc1O (centres undefined),2.36% [at 42.5 µM],
O=C(CC(=O)c1ccccc1)c1ccccc1,18.7%,

Compound,"activity change, negative = inhibition",Potency
OC(CCN1CCCCC1)(c1ccccc1)C1CCCCC1 (centres undefined),-18.3% [at 42.5 µM],
O=C1Nc2cc(Cl)ccc2Oc2ccccc21,-20.4% [at 42.5 µM],
CC(=O)/C=C/C1C(C)=CCCC1(C)C (centres undefined),5.53%,
Oc1ccc(O)c2c(O)cccc12,-8.53%,
CCCCCOC(=O)COc1cc(N2C(=O)C3=C(CCCC3)C2=O)c(F)cc1Cl,-29.8%,
Cn1c(NCCN(CCO)CCCc2ccc([N+](=O)[O-])cc2)cc(=O)n(C)c1=O,-0.203% [at 42.5 µM],
Cc1ccccn1,-3.75%,
C=CC(C)(CCC=C(C)C)OC(=O)c1ccccc1 (centres undefined),2.94%,
O=S1(=O)c2cccc3cccc(c23)N1CCCN1CCN(c2ccc(F)cc2)CC1,-11.3% [at 42.5 µM],
Cc1ncsc1CCO,-2.28%,
CCCCCOC(=O)c1ccc(O)cc1,91.1%,
O=[N+]([O-])c1cc[n+]([O-])cc1,,9.69 µM (active)
CC(C)(Oc1ccc(Cl)cc1)C(=O)OCCCOC(=O)C(C)(C)Oc1ccc(Cl)cc1,0.767% [at 42.5 µM],
CCCC(C)C,19.7%,
CN(c1nccc(=O)[nH]1)C1CCN(c2nc3ccccc3n2Cc2ccc(F)cc2)CC1,19.6% [at 42.5 µM],
CCCC(=O)OCC,-9.22%,
O=S1(=O)N=C(O)c2ccccc21,0.971% [at 42.5 µM],
O=C(O)/C=C/c1cnc[nH]1,50%,

# Test system: not listed separately
# Test: qHTS assay to identify small molecule agonists of the AP-1 signaling pathway - cell viability counter screen (AID 1159525; calls by dose curve; also: nearly all actives have a fitted effect of over 55% in size)
# Conditions: ME-180 AP-1-bla cells viability, ATP luminescence, 5 h; series mostly up to 76.8 µM; viability change, negative = cytotoxic: at the top concentration
# Procedure, shortened: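 AP-1-bla ME-180 cells in Opti-MEM with 0.5% dialyzed FBS, compound exposure 5 h at 37 C in 15-point titration. Viability read in the same wells as ATP content by CellTiter-Glo luminescence, normalised to tetra-n-octylammonium bromide and DMSO controls.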
row,Compound,"viability change, negative = cytotoxic [%]"
1,C#CCOC(=O)[C@@H](C)Oc1ccc(Oc2ncc(Cl)cc2F)cc1,-1.22
2,N#CCc1cccc(C(F)(F)F)c1,7.39
3,O=C(CC(=O)c1ccccc1)c1ccccc1,-11
4,Cc1cc(C)c(S(=O)(=O)O)cc1N=Nc1cc(S(=O)(=O)O)c2ccccc2c1O,17.2

# Test system: not listed separately
# Test: qHTS assay to identify small molecule agonists of the AP-1 signaling pathway (AID 1159526; calls by dose curve; also: % is scaled to controls: 0 for no effect and ±100 for the full control effect)
# Conditions: ME-180 (cervical carcinoma) AP-1-bla reporter, beta-lactamase FRET ratio, 5 h; series mostly up to 76.8 µM; activation: at the top concentration
row,Compound,activation
1,Cc1ccc(C)o1,-13%
2,CCCCCCCCCC(=O)OCC,0.914%
3,CC[C@H](C)[C@@H](C(=O)O)n1sc2ccccc2c1=O,14.4%
4,O=C(NS(=O)(=O)/C=C/c1cccs1)c1ccc(F)cc1Br,0.601%
5,CC(C)(C)c1cc(CCC(=O)OCC(COC(=O)CCc2cc(C(C)(C)C)c(O)c(C(C)(C)C)c2)(COC(=O)CCc2cc(C(C)(C)C)c(O)c(C(C)(C)C)c2)COC(=O)CCc2cc(C(C)(C)C)c(O)c(C(C)(C)C)c2)cc(C(C)(C)C)c1O,-3.69% [at 35.3 µM]
6,CN(C)C/C=C(/c1ccc(Br)cc1)c1cccnc1,-2.12% [at 35.3 µM]
7,O=c1[nH]cnc2ccccc12,-1.86%
8,Cc1ccc(C(=O)C(C)CN2CCCCC2)cc1 (centres undefined),-0.221% [at 35.3 µM]
9,CC(C)(C)c1ccc(S)cc1,9.43%
10,C#CCOC(=O)[C@@H](C)Oc1ccc(Oc2ncc(Cl)cc2F)cc1,-8.87%
11,CN(C)CC[C@@H](c1ccc(Br)cc1)c1ccccn1,23.9% [at 35.3 µM]
12,CC1=CC(=O)/C(=C(/C)O)C(=O)O1,-4.89%
13,O=C(NN1CCCC1)NS(=O)(=O)c1ccc(Cl)cc1,-0.412% [at 35.3 µM]
14,Nc1nc(N)c(-c2ccccc2)s1,5.55% [at 35.3 µM]
15,Oc1ccc(C(O)CNCCCCCCNCC(O)c2ccc(O)c(O)c2)cc1O (centres undefined),10.6% [at 35.3 µM]
16,CC(=O)/C=C/C1C(C)=CCCC1(C)C (centres undefined),-7.07%
17,CCCCCOC(=O)COc1cc(N2C(=O)C3=C(CCCC3)C2=O)c(F)cc1Cl,12.6%
18,Cn1c(NCCN(CCO)CCCc2ccc([N+](=O)[O-])cc2)cc(=O)n(C)c1=O,-2.13% [at 35.3 µM]
19,Cc1ccccn1,-2.28%
20,Cc1ncsc1CCO,-4.74%
21,Cc1cc(C)c(S(=O)(=O)O)cc1N=Nc1cc(S(=O)(=O)O)c2ccccc2c1O,13.1%
22,CC(C)(Oc1ccc(Cl)cc1)C(=O)OCCCOC(=O)C(C)(C)Oc1ccc(Cl)cc1,6.94% [at 35.3 µM]
23,CCCC(C)C,-0.5%
24,CN(c1nccc(=O)[nH]1)C1CCN(c2nc3ccccc3n2Cc2ccc(F)cc2)CC1,-0.841% [at 35.3 µM]
25,CCCC(=O)OCC,-1.16%
26,O=S1(=O)N=C(O)c2ccccc21,-10% [at 35.3 µM]
27,O=C(O)/C=C/c1cnc[nH]1,-0.184%
